The source of these data is PubChem BioAssay.

Calls of active or inactive are those of the source. Unless noted, the rule behind the calls is not given here.

The subject of experiment [1] is Wnt5a (protein binding on small-molecule microarray). Kind of experiment: small molecules binding Wnt5a protein – biophysical, small-molecule microarray, 635/667 nm fluorescence, primary screen (AID 1142).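 Note: fluorescence read at 667 nm with signal to noise per printed feature.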 Particulars: 635 nm fluorescence, higher = more signal.
A short description of experiment [2]: ATP-based viability of Huh7 replicon cells – cell-based, CellTiter-Glo luminescence, basal, 48 h, cytotoxicity control for HCV replication inhibitor project, primary screen (AID 1143).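 Note: Huh7 hepatoma cells carrying a hepatitis C replication reporter with no stimulus; test concentration not given here.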 The settings on record: higher = more signal, called active from +8 up or from −8 down.
Experiment [3] can be described thus: Pseudomonas biofilm growth suppression – PAO1 strain, BacTiter-Glo luminescence, LB-PBS, primary screen (AID 1144). Particulars: P. aeruginosa PAO1 biofilm, 12 h, higher = more signal.
A short description of experiment [4]: basal CRE-LacZ reporter activity in PC12 – cell-based, unstimulated, primary screen (AID 1145). The settings on record: no forskolin, luminescence, 4.5 h, higher = more signal, called active from +8 up or from −8 down.
Experiment [5] is described as follows: forskolin-driven CRE-LacZ activity in PC12 – cell-based, CRE-LacZ reporter, forskolin-stimulated, primary screen (AID 1146).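 Note: PC12 cells with 6xCRE LacZ reporter stimulated by forskolin 10 µM; beta-galactosidase reporter signal reflecting CREB driven transcription.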 The settings on record: luminescence, 4.5 h, higher = more signal, called active from +8 up or from −8 down.
Experiment [6] deals with Streptavidin (Streptomyces avidinii) (UniProt P22629). Kind of experiment: compounds binding control protein streptavidin – biophysical, small-molecule microarray, 635/667 nm fluorescence, artefact control for SMM compound annotation, primary screen (AID 1147).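 Note: signal reflects streptavidin binding to arrayed compounds as a control protein.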 The settings on record: higher = more signal.
Experiment [7] in a line: probe aInhba binding on compound microarray – biochemical, small-molecule microarray, 635/667 nm fluorescence, primary screen (AID 1148).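 Note: score merges 667nm spot fluorescence with signal-to-noise for antibody binding to printed compounds.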 Particulars: higher = more signal.
The target of experiment [8] is Torsin-1A (Homo sapiens) (UniProt O14656). Kind of experiment: TOR1A wild-type binding on microarray – cell lysate, small-molecule microarray, lysate, 635/667 nm, primary screen (AID 1149). The settings on record: COS7 hTOR1A-WT lysate, 635 nm fluorescence, higher = more signal.
For experiment [9] the target is unchanged. Kind of experiment: torsin A mutant lysate binding on microarrays – cell lysate, small-molecule microarray, COS7 lysate, 635/667 nm fluorescence, primary screen (AID 1150).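 Note: score pools 667 nm emission and signal to noise measuring lysate protein binding.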 The settings on record: COS7 hTOR1A mutant lysate, 635 nm fluorescence, higher = more signal.
In experiment [10] the test system is Sonic hedgehog protein (Shh). Kind of experiment: Sonic hedgehog microarray binding compounds – biochemical, small-molecule microarray, 635/667 nm fluorescence, primary screen (AID 1151).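 Note: Shh protein binding to compounds spotted on small-molecule microarray slides; score combines spot fluorescence intensity with signal-to-noise across triplicate slides.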 The settings on record: 635 nm fluorescence, higher = more signal.

Sequence of Torsin-1A (Homo sapiens) (O14656 whole entry, looked up): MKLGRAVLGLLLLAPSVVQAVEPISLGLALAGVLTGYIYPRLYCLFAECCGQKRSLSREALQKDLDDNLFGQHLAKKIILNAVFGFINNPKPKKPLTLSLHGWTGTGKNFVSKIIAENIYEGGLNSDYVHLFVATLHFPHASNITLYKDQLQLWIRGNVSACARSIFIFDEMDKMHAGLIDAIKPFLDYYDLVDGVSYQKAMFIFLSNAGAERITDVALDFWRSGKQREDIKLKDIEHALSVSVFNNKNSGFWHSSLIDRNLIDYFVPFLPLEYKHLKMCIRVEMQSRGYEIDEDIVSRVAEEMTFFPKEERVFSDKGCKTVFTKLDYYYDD
Sequence of Streptavidin (Streptomyces avidinii) (P22629 whole entry, looked up): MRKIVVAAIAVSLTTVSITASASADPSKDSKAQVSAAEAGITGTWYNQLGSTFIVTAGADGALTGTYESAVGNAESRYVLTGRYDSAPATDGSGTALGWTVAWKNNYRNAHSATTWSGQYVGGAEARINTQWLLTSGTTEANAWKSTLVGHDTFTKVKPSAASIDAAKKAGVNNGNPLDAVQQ

With `CCCN1C(=O)[C@]2(CCC(=O)OC(C)(C)C)N=C(c3ccc(OCCCO)cc3)O[C@@H]2c2ccccc21`, the composite z-score in [1] was 0.456; in experiment [6] it was -0.374; in experiment [7] it was 0.173; with Torsin-1A (Homo sapiens) [8], 1.51; in the experiment with Torsin-1A (Homo sapiens) [9] it was 0.111; in [10], 1.7. Moreover, the z-score was -4.35 (inactive) in experiment [2], -0.543 (inactive) in experiment [3], 0.512 (inactive) in [4] and -1.44 (inactive) in [5].

As to `O=C(NCC(O)CO)[C@@]1(CCS(=O)(=O)c2ccccc2)N=C(c2ccc(OCCCO)cc2)O[C@H]1c1ccccc1` (stereo not given in full), the composite z-score in [1] was 0.274; in [6], 1.4; in [7] it was 0.212; in the experiment with Torsin-1A (Homo sapiens) [8], 0.449; with Torsin-1A (Homo sapiens) [9], 1.23; in experiment [10], -1.04. Besides, the z-score was -3.75 (inactive) in [2], -0.513 (inactive) in experiment [3], 0.675 (inactive) in [4] and -1.04 (inactive) in experiment [5].

`CCOc1cc(C(O)C2C=CC3C(=O)N(c4ccccc4)C(=O)C3N2Nc2ccccc2F)ccc1O` (stereo not given): the composite z-score in [1] is 0.482; in [6] it was 0.376; in experiment [7], 0.75; with Torsin-1A (Homo sapiens) [8] it was -0.166; with Torsin-1A (Homo sapiens) [9] it was 0.407; in experiment [10], -0.663. The z-score in [2] is 0.777 (inactive); in experiment [3], -0.545 (inactive); in [4] it was 0.815 (inactive); in experiment [5], 0.63 (inactive).

Turning to `COc1ccc([Si](C)(C)[C@@H]2[C@@H](CC(=O)N(CCO)Cc3ccccc3)O[C@]3(C(=O)N(Cc4ccc(N5C(=O)c6cccc7cccc5c67)cc4)c4ccccc43)[C@H]2C)cc1`, the composite z-score in experiment [1] is 0.0547; in experiment [6], 0.22; in experiment [7], -0.0112; with Torsin-1A (Homo sapiens) [8], 0.37; with Torsin-1A (Homo sapiens) [9], 0.0705; in [10] it was 1.8. The z-score in experiment [2] was -4.28 (inactive); in [3], -0.298 (inactive); in experiment [4], 0.12 (inactive); in experiment [5], -0.204 (inactive).

Turning to `C=CCOC(=O)[C@@H]1[C@H]2C(=O)O[C@H](c3ccccc3)[C@H](c3ccccc3)N2[C@H](c2ccc(OCCOC(=O)[C@H]3C[C@H]4C(=O)N5CCC[C@H]5C(=O)N4[C@H]3c3cccc(OCCO)c3)cc2)[C@@]12C(=O)Nc1ccc(I)cc12`, the composite z-score in [1] is 0.473; in experiment [6], 0.502; in experiment [7], -0.0552; with Torsin-1A (Homo sapiens) [8] it was 0.438; with Torsin-1A (Homo sapiens) [9], 0.618; in experiment [10] it was 1.97. The z-score in experiment [2] was 0.0351 (inactive); in experiment [3], -0.699 (inactive); in experiment [4], 0.545 (inactive); in experiment [5], -0.206 (inactive).

With `CCCN1C(=O)[C@@]2(c3ccc([N+](=O)[O-])cc3)CC(=O)N(CC34CC5CC(CC(C5)C3)C4)[C@@H]2c2ccc(CO)cc21`, the composite z-score is -0.347 in [1]; -0.192 in [6]; 0.0588 in experiment [7]; -1.21 with Torsin-1A (Homo sapiens) [8]; 0.019 in the experiment with Torsin-1A (Homo sapiens) [9]; 0.102 in experiment [10]. Besides, the z-score in [2] is -0.0818 (inactive); in [3] it was 0.312 (inactive); in [4], 0.272 (inactive); in experiment [5] it was 1 (inactive).

For `O=C1O[C@@H](c2ccccc2)[C@@H](c2ccccc2)N2[C@@H](c3ccccc3OCCO)[C@]3(C(=O)Nc4ccc(C#CCCO)cc43)[C@@H](C(=O)NC[C@H](O)c3ccccc3)[C@H]12`, the composite z-score came to 0.381 in experiment [1]; 1.63 in experiment [6]; 1.17 in experiment [7]; 1.49 with Torsin-1A (Homo sapiens) [8]; 1.86 with Torsin-1A (Homo sapiens) [9]; 1.94 in [10]. Moreover, the z-score was -0.908 (inactive) in experiment [2], 0.191 (inactive) in experiment [3], -0.402 (inactive) in [4] and 0.717 (inactive) in experiment [5].

As for `CC(C)N1C(=O)c2ccccc2[C@](C)(C(=O)NCC(F)(F)F)[C@@H]1c1ccc(CO)cc1`, the composite z-score is -0.218 in experiment [1]; -0.913 in experiment [6]; 0.0516 in [7]; -0.978 with Torsin-1A (Homo sapiens) [8]; 0.33 with Torsin-1A (Homo sapiens) [9]; -0.982 in experiment [10]. The z-score in [2] is -0.167 (inactive); in experiment [3], 0.633 (inactive); in experiment [4] it was 0.414 (inactive); in experiment [5], -0.0278 (inactive).

On to `COc1ccc([Si](C)(C)[C@H]2[C@H](CC(=O)N3Cc4ccccc4C[C@H]3CO)O[C@@]3(C(=O)N(C)c4c(Br)cc(C)cc43)[C@@H]2C)cc1`, for which the composite z-score in [1] is 0.144; in experiment [6], 0.298; in experiment [7], -0.0087; with Torsin-1A (Homo sapiens) [8] it was 0.573; with Torsin-1A (Homo sapiens) [9], 0.435; in [10], 2.11. In addition, the z-score is -7.74 (inactive) in experiment [2], -0.324 (inactive) in [3], 7.68 (inactive) in experiment [4] and -1.29 (inactive) in [5].

Take `O=C1[C@H]2C=C(I)[C@H](C[C@@H]2OCCCCCCO)[C@@]12CO2`: the composite z-score in [1] is -0.302; in [6], -0.324; in experiment [7] it was 0.255; in the experiment with Torsin-1A (Homo sapiens) [8] it was 0.349; in the experiment with Torsin-1A (Homo sapiens) [9], 0.541; in experiment [10], 1.07. Further, the z-score in experiment [2] was 0.567 (inactive); in experiment [3], -0.04 (inactive); in experiment [4] it was 1.21 (inactive); in [5] it was 1.77 (inactive).

On to `COCCOC(=O)N1C(=O)[C@@]2(c3cc(C#CCCO)ccc31)[C@H](C(N)=O)[C@H]1C(=O)O[C@H](c3ccccc3)[C@H](c3ccccc3)N1[C@@H]2c1ccccc1OCCO`, for which the composite z-score in experiment [1] was 0.119; in [6], 0.612; in experiment [7] it was 0.017; with Torsin-1A (Homo sapiens) [8], 0.69; with Torsin-1A (Homo sapiens) [9] it was 0.791; in [10] it was 1.13. For the same compound, the z-score in experiment [2] was -3.54 (inactive); in experiment [3] it was 0.00875 (inactive); in [4], 0.0695 (inactive); in experiment [5] it was -0.29 (inactive).

Turning to `COCCn1c(C(=O)N(C)C)cc2c1C[C@H]1CN(C(=O)c3ccccc3)[C@@](Cc3ccc(OC)cc3)(C(=O)OC)[C@@H]21`, the composite z-score was 0.198 in experiment [1]; 0.572 in experiment [6]; -0.0237 in experiment [7]; 0.236 with Torsin-1A (Homo sapiens) [8]; 1.11 with Torsin-1A (Homo sapiens) [9]; -0.472 in experiment [10]. Further, the z-score was -1.27 (inactive) in experiment [2], 0.491 (inactive) in experiment [3], 0.776 (inactive) in experiment [4] and 0.0711 (inactive) in [5].

Regarding `COC(=O)c1cccc([C@H]2OC(=CC(=O)OC(C)C)C[C@@H](c3cccc(C(=O)OC)c3)O2)c1`, the composite z-score came to 1.19 in experiment [1]; 1.21 in experiment [6]; 0.0649 in [7]; 1.64 in the experiment with Torsin-1A (Homo sapiens) [8]; 1.53 in the experiment with Torsin-1A (Homo sapiens) [9]; 1 in [10]. For the same compound, the z-score in experiment [2] was -2.17 (inactive); in experiment [3], 0.111 (inactive); in experiment [4], 1.26 (inactive); in experiment [5], 1.05 (inactive).
